# Screens deposited in PubChem BioAssay by several laboratories.
# Rows were chosen to be rich in hits. Some 3.5% of all compounds tested hit in one or more screens of this group.
# Anthrax LF inh2 – Bacillus anthracis LF protease inhibitors, primary screen, biochemical, multiplex microsphere, MLPCN library; Lethal factor (Bacillus anthracis), P15917; multiplex microsphere protease cleavage assay; inhibition, % at 10 µM; 360,000 compounds, 0.12% hits; further: plate controls were buffer without enzyme for full effect and enzyme alone for no effect
# Target sequence (P15917 whole entry, looked up): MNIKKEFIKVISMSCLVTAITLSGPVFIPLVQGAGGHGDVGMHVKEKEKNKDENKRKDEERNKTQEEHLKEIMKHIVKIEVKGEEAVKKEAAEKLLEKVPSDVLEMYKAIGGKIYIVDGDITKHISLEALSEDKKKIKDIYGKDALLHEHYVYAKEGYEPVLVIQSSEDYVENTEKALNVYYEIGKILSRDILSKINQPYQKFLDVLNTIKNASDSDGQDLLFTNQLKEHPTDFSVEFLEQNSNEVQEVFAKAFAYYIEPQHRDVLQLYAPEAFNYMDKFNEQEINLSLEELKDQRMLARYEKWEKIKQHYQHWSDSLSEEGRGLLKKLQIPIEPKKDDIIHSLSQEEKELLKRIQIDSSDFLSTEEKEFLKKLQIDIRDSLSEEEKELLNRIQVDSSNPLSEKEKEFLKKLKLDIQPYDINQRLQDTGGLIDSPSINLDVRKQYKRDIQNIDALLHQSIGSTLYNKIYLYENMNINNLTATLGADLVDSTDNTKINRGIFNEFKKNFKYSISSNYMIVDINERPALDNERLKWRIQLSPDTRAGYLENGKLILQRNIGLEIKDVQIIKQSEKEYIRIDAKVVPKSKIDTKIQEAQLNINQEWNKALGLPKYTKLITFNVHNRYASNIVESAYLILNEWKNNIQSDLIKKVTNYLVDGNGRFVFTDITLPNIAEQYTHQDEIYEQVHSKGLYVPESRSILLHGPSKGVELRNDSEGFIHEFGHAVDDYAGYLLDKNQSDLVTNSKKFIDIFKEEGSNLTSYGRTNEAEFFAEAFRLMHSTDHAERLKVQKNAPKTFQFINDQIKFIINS
# Autofluor counter – compound fluorescence in toxin protease inhibitor counterscreen. compound autofluorescence counterscreen, microsphere flow cytometry; stronger effect = higher value. fluorescence intensity (concentration not given with the values). 360,000 compounds, 3.1% hits. AID 624483; in the data active means fluorescence intensity above about 16000; inconclusive means no clear call, values can overlap the other calls
# BH1578 lux ind – inducers of Vibrio cholerae quorum light production without autoinducers, primary screen, BH1578 luxS cqsA deficient, single point; 350,000 compounds, 0.16% hits; V. cholerae BH1578 lux reporter, luminescence, 6 h; activation, % at 18.7 µM; in the data active means activation mostly above about 9.7%, no sharp cut-off; inconclusive means no clear call, values can overlap the other calls; inactive means mostly below about 3.7%
# BoNT-A LC inh2 – BoNT/A light chain protease inhibitors, primary screen, biochemical, flow cytometry, MLPCN library. Botulinum neurotoxin type A light chain protease (Clostridium botulinum A str. ATCC 3502). multiplex microsphere protease substrate cleavage. inhibition, % at 10 µM. 360,000 compounds, 0.17% hits. AID 588499, 2011; further: plate controls were buffer without enzyme for full effect and enzyme alone for no effect
# BoNT-F LC inh – BoNT/F light chain protease inhibitors, primary screen, biochemical, flow cytometry, MLPCN library; Botulinum neurotoxin type F light chain protease (Clostridium botulinum); Multiplex microsphere protease cleavage assay; 360,000 compounds, 0.22% hits; inhibition, % at 10 µM; AID 588497, 2011; in the data active means inhibition above about 35%, passing the limit was not always enough; inconclusive means no clear call, values can overlap the other calls; further: plate controls were buffer without enzyme for full effect and enzyme alone for no effect
# Starred values were filed as active, the others as inactive; i = inactive; ? = inconclusive; nt = no result given. Unless noted, no stated cut-off is given here; in the data, active means inhibition above about 30%; inconclusive means no clear call, values can overlap the other calls; inactive means below that.
SMILES,Anthrax LF inh2,Autofluor counter,BH1578 lux ind,BoNT-A LC inh2,BoNT-F LC inh
CCC(C)NC(=O)Cn1ccc2cc(S(=O)(=O)N3CCCCCC3)ccc21 (configuration not stated),1,4925,i,1,-3
C=CCNC(=S)NNC(=O)c1ccc(=O)n(Cc2ccccc2)c1,-2,3976,-1,-2,1
Cc1cc(C(=O)NNC(=O)c2ccc(Cl)cc2)c2ccccc2n1,-6,6340,25*,0,-3
O=C(OC1CCN(c2ncc(C(F)(F)F)cc2Cl)CC1)c1ccccc1,-3,22198*,0,1,0
CCOC(=O)N1CCN(c2cc3nccnc3cc2F)CC1,0,22764*,2,?,-6
COc1cc(NC(=O)c2ccc3c(c2)OCO3)c2ncccc2c1,-5,4102,8,0,3
COc1ccc(CCN(C)Cc2c(O)ccc3ccccc23)cc1OC,-3,3326,i,-1,26
Clc1ccc(-n2c(SC/C=C/c3ccccc3)nnc2-c2cccnc2)cc1,-1,9553,i,1,10
CCS(=O)(=O)N1CCN(CC(=O)NC2CCCCC2)CC1,-3,4028,0,0,0
O=C(NCc1ccc(F)cc1)c1cc(-c2cccs2)on1,0,10320,i,2,0
COC(=O)N1CC(c2ccccc2)CC1=O (configuration not stated),0,19692*,0,1,3
Cc1cc(N(CN2CCCC2=O)C(=O)c2ccccc2)no1,0,23950*,11,-2,-5
Cc1c(NC(=O)c2cc(-n3cnnc3)ccc2Cl)cccc1-c1nc2ccccc2s1,-2,22973*,3,-1,-3
N#Cc1c(N)sc2c1CCCCCC2,-3,24025*,-1,-2,-4
CN1CCN(C(=O)c2cc(Cl)ccc2NC(=O)c2ccc(Cl)cc2Cl)CC1,1,6184,i,-2,2
COc1ccccc1OC(=O)Cc1cccc2ccccc12,11,3967,i,2,10
CSc1nc2nccc(-c3ccc(Cl)cc3)n2n1,-3,2518,0,0,-10
O=CNCCCc1nc2ccccc2n1Cc1cccc2ccccc12,-16,20866*,i,?,2
Cc1cccc(NC(=O)c2cc(=O)n(Cc3ccccc3)c(=O)[nH]2)c1,-2,2395,i,-1,-3
Cc1nc(NC(=O)COc2ccccc2)sc1C(=O)Nc1cccc(Cl)c1,-4,24209*,0,?,-8
Cc1nn(-c2ccccc2)c2sc(C(=O)NNC(=O)COc3ccccc3)cc12,-5,22047*,-4,?,1
C=CCn1c(CCNC(=O)c2ccccc2F)nnc1SCc1nc2ccccc2c(=O)[nH]1,-2,24056*,0,-3,-4
O=C(COC(=O)CCN1C(=O)C2CC=CCC2C1=O)Nc1ccc([N+](=O)[O-])cc1 (configuration not stated),12,3716,1,2,5
Cn1c(=O)n(CC(=O)N2CCC3(CC2)OCCO3)c(=O)c2ccccc21,1,2120,i,0,3
COc1ccc(/C=C2\SC(=S)N(Cc3cccnc3)C2=O)cc1C,20,2712,0,38*,12
SMILES,Anthrax LF inh2,Autofluor counter,BH1578 lux ind,BoNT-A LC inh2,BoNT-F LC inh
CN(C)c1ccc2nc3ccc(=[N+](C)C)cc-3sc2c1,7,2168,0,32*,-25
CCOC(=O)C(CC)Sc1nnc2n1C(C)(C)Cc1ccccc1-2 (configuration not stated),-7,8797,0,0,-6
CC(=O)NS(=O)(=O)c1ccc(NC(=O)c2ccccc2F)cc1,-3,23846*,i,-1,-2
O=C(NCc1ccccc1)C(Cc1ccccc1)N1C(=O)C2C3CCC(C3)C2C1=O (configuration not stated),-16,16697*,i,9,10
Fc1ccc(COc2ccccc2-c2ccnc3ncnn23)cc1,0,4193,-1,0,-1
COc1ccc(-c2nnc(SCC(=O)N(C)C3CCS(=O)(=O)C3)n2CC(C)C)cc1 (configuration not stated),4,3121,-1,0,-8
COc1ccc(-c2cc(C(=O)Nc3cc(C)nn3-c3ccccc3)no2)cc1OC,2,3902,0,-1,2
C=CCN1CC(c2nc3ccccc3n2Cc2ccccc2)CC1=O (configuration not stated),0,20701*,-2,?,-4
CCCNC(=O)c1csc2c1CCCCC2,2,4595,-2,1,9
COc1ccccc1NC(=O)CCSc1nc(C)cs1,2,4200,13,-2,-4
COc1ccc(N(CC(=O)Nc2ccc(S(=O)(=O)N3CCCC3)cc2)S(C)(=O)=O)cc1OC,-8,5722,-1,0,4
CCc1ccc(/C=C2\CN(CC)Cc3c2nc2ccccc2c3C(=O)O)cc1,20,27805*,i,15,9
O=[N+]([O-])c1ccccc1/C=N/Nc1nccnc1Cl,-2,22518*,0,-1,0
N#Cc1ccccc1NC(=O)COC(=O)/C=C/c1ccc(S(=O)(=O)N2CCOCC2)cc1,-3,6695,i,0,-8
Cc1oc(C(C)(C)C)cc1C(=O)Nc1cccc(C(=O)O)c1,-4,11358,-1,0,0
CCCNC(=S)Nc1ccc(Oc2ccccc2)cc1,-2,20489*,i,0,-3
Cc1ccc(O)c(C2=NCCNC(C(F)(F)F)=C2)c1,-3,21465*,i,?,-7
Cc1cccc(-n2ncc3c(NCc4ccccc4)ncnc32)c1,1,5721,0,0,7
COc1cccc(-n2ccnc2SCC(=O)NCc2ccccc2)c1,0,2483,25*,1,-3
O=[N+]([O-])c1ccc(C(=Nc2cccc3ccccc23)N2CCOCC2)cc1,-4,17545*,i,-2,-4
Cc1cc(C(=O)NNC(=O)c2cccs2)c(C)o1,-5,6640,i,1,-5
O=C1COc2ccc(C(=O)COC(=O)c3ccc(Cl)cc3[N+](=O)[O-])cc2N1,1,5180,i,1,-13
CN1C(=O)C(=Cc2cn(CC(=O)N3CCCC3)c3ccccc23)C(=O)N(C)C1=O,-4,4764,-1,-2,0
COC(=O)c1ccc(OCC(=O)c2ccc(O)cc2O)cc1,-1,24431*,i,-3,-5
COCCn1c(SCC(=O)NC2CCCC2)nnc1C(C)C,1,5991,0,0,3
